Experimental data reported in PubChem BioAssay AID1224864 (Chung Lab, Department of Pediatrics, Emory University, 2016).
Hit rate of the full screen: of about 2,000 compounds, about 20 (1%) were called active. No rule for the calls is given here. What follows is part of a selection rich in actives, with near analogues and random picks from the rest. Residues, ends and D or L forms follow the SMILES beside them. *: point of attachment. Boc = CC(C)(C)OC(=O)*

Target: Cystic fibrosis transmembrane conductance regulator (Homo sapiens) (UniProt P13569)
Assay: correctors of F508del-CFTR surface localization, primary screen, imaging, HeLa, high-content microscopy, immunofluorescence (AID 1224864);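 also: HeLa cells stably expressing F508del-CFTR stained with 3G11 antibody against NBD1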;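 as to plasma membrane CFTR intensity: mean immunofluorescence in a thin cell-margin band taken as plasma membrane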
Conditions: PM immunofluorescence imaging, 24 h, at 10 µM, stronger effect = higher value, relative to vehicle wells set at 100; total CFTR intensity: measured here: total cellular F508del-CFTR signal

Cystic fibrosis transmembrane conductance regulator (Homo sapiens), sequence (P13569 whole entry, looked up, stated change not applied): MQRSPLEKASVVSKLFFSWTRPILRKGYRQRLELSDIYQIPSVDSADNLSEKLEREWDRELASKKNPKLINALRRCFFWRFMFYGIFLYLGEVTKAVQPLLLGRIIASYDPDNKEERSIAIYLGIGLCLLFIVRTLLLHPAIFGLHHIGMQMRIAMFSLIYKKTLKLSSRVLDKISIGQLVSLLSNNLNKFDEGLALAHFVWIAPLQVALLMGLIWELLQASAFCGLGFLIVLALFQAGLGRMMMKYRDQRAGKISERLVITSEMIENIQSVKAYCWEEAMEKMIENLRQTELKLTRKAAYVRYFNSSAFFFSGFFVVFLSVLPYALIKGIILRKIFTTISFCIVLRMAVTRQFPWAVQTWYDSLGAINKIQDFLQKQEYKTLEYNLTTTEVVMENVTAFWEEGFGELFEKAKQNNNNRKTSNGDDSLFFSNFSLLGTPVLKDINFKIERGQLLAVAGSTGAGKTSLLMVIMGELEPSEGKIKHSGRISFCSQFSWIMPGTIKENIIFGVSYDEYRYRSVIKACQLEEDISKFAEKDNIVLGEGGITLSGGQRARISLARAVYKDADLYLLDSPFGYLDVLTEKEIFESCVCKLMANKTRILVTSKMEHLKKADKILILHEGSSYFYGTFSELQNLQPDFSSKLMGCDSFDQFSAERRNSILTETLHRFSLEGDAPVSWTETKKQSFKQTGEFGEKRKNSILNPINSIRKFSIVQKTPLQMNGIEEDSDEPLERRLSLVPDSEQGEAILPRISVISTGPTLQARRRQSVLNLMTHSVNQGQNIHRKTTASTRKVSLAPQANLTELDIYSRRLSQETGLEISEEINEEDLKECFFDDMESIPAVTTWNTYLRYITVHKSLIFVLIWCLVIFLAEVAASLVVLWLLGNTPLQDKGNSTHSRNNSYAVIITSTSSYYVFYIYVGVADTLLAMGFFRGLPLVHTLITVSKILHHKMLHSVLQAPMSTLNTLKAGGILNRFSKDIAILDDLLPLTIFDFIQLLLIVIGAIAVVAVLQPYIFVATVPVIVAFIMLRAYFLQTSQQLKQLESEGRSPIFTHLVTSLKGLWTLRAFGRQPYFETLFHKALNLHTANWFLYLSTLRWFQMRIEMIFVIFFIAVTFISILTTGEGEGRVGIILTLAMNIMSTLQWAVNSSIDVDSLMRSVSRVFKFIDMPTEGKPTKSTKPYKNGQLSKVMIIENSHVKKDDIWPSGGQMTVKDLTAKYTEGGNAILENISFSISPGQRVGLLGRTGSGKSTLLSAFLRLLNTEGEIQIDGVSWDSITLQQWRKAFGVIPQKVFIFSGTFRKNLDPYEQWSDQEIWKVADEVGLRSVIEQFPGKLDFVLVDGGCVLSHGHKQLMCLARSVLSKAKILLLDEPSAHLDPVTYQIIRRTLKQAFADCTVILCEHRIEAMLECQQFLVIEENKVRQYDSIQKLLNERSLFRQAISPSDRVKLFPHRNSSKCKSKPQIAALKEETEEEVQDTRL

Compound | plasma membrane CFTR intensity | total CFTR intensity
CCOc1ccccc1OCCOc1ccc(F)cc1 | 86% (inactive) | 86%
CC(=O)c1c[nH]c2ccc(C)cc2c1=O | 83% (inactive) | 84%
CC(NC(=O)c1cccnc1)C(=O)O (stereo unspecified) | 75% (inactive) | 73%
CCN(CC)CCOC(=O)C1(C2CCCCC2)CCCCC1 | 120% (active) | 123%
CC1(C)C(=O)OC(c2cccs2)C2(CCCCC2)C1=O (stereo unspecified) | 102% (inactive) | 110%
Cc1cccc(CN2CCN(C(c3ccccc3)c3ccc(Cl)cc3)CC2)c1 (stereo unspecified) | 92% (inactive) | 107%
CC(C)Cc1nc(NCCN2CCOCC2)c(C#N)c2c1COC(C)(C)C2 | 96% (inactive) | 92%
CCOC(=O)c1ccc(NC(=S)NCCc2ccccc2F)cc1 | 81% (inactive) | 78%
CC(C)(C)c1csc(N/N=C/c2cccnc2)n1 | 93% (inactive) | 92%
COc1ccc(S(=O)(=O)NC(Cc2cnc[nH]2)C(=O)O)cc1 (stereo unspecified) | 75% (inactive) | 82%
CC(=O)OCC(=O)[C@@]1(O)CC[C@H]2[C@@H]3CCC4=CC(=O)C=C[C@]4(C)[C@H]3[C@@H](O)C[C@@]21C | 89% (inactive) | 94%
O=C(c1ccco1)N(CCC(c1ccccc1)c1ccco1)Cc1ccco1 (stereo unspecified) | 99% (inactive) | 101%
CC(COc1ccccc1)N(CCCl)Cc1ccccc1 (stereo unspecified) | 78% (inactive) | 80%
CC(C)OC(=O)C1C(=O)CC(C)(O)C(C(=O)OC(C)C)C1c1cccc(O)c1 (stereo unspecified) | 77% (inactive) | 78%
CC(=O)N1CC23C=CC(CC2CC12CCCCCC2)O3 (stereo unspecified) | 73% (inactive) | 77%
CC(=O)NC(Cc1ccccc1)C(=O)OCC(=O)c1ccccc1 (stereo unspecified) | 77% (inactive) | 78%
CCOC(=O)c1ccccc1NC(=O)c1ccc(F)cc1 | 101% (inactive) | 103%
Cn1c(=O)[nH]c(=O)c2c1nc(Br)n2CCCO | 81% (inactive) | 84%
COc1ccc(CCNC(=S)NC(=O)/C=C/c2ccc(C)cc2)cc1OC | 82% (inactive) | 81%
CCC(C(=O)Nc1ccc2c(c1)OCCO2)c1ccccc1 (stereo unspecified) | 78% (inactive) | 76%

Compound | plasma membrane CFTR intensity | total CFTR intensity
CC1(C)CC(c2csc(N)n2)CCO1 (stereo unspecified) | 90% (inactive) | 92%
CC(=O)Nc1nnc(S(N)(=O)=O)s1 | 87% (inactive) | 89%
Cn1cc(CN2CCC(C(=O)N3CCCCC3)CC2)c(-c2ccccc2F)n1 | 79% (inactive) | 72%
COc1ccc2[nH]c3c(c2c1)CCNC3C1CC=C(C)CC1 (stereo unspecified) | 99% (inactive) | 117%
CC[N+]1(C)CC2CCC(C)(C1)C2(C)C (stereo unspecified) | 72% (inactive) | 75%
COc1ccc2c3c([nH]c2c1)C1(NCC3)C(=O)Nc2ccccc21 (stereo unspecified) | 85% (inactive) | 81%
S=C(NCc1ccccc1)NCc1cccc(CNC(=S)NCc2ccccc2)c1 | 79% (inactive) | 81%
CC(C)C(CCN1C(=O)CCC1=O)C1CCOC(C)(C)C1 (stereo unspecified) | 87% (inactive) | 90%
Fc1ccc(NC(=S)Nc2ccccc2Cl)cc1 | 92% (inactive) | 93%
NS(=O)(=O)c1cc2c(cc1Cl)NC(CSCc1ccccc1)=NS2(=O)=O | 84% (inactive) | 85%
COc1ccc(NC(=O)N2CCCCC2c2cccnc2)cc1 (stereo unspecified) | 84% (inactive) | 84%
O=C(Cc1ccccc1)NNC(=O)Cc1ccccc1 | 74% (inactive) | 77%
CCN(CC)CCNc1ccc(CO)c2sc3ccccc3c(=O)c12 | 207% (active) | 238%
CC(C)CN1CCN(Cc2cccn2-c2ccccn2)CC1CCO (stereo unspecified) | 88% (inactive) | 88%
Cc1ccc(/C=N/NC(=O)C2(C)CC2(Br)Br)cc1 (stereo unspecified) | 82% (inactive) | 80%
CC(C)(CO)CNC(=O)CC1C(=O)NCCN1CC(c1ccccc1)c1ccccc1 (stereo unspecified) | 85% (inactive) | 89%
O=C(CCC1CCCN(C(=O)c2ccsc2)C1)NCc1ccc(F)c(F)c1 (stereo unspecified) | 81% (inactive) | 83%
CC(C)(C)C(=O)NC(=S)NNC(=O)c1ccncc1 | 94% (inactive) | 90%
Cn1c(=O)c2c(ncn2Cc2ccccc2)n(C)c1=O | 81% (inactive) | 82%
CCN(CC)CCCNC(=O)C1c2ccccc2Oc2ccccc21 | 84% (inactive) | 85%

Compound | plasma membrane CFTR intensity | total CFTR intensity
C[C@H]1O[C@H]1P(=O)(O)O | 103% (inactive) | 108%
COc1cc(CNCc2ccc(OC)c(OC)c2OC)cc(OC)c1 | 85% (inactive) | 79%
Cc1ncc(CN2CCC(CO)(CCc3ccccc3)CC2)s1 | 75% (inactive) | 75%
CN/C(=C/[N+](=O)[O-])NCCSCc1ccc(CN(C)C)o1 | 88% (inactive) | 83%
COc1ccc(CNC(=O)c2cc3c(=O)n4ccccc4nc3n(Cc3cccnc3)c2=N)cc1 | 556% (inactive) | 561%
COC1CCCCC1Nc1ccc(C)c(C)c1 (stereo unspecified) | 80% (inactive) | 82%
COC(=O)CN1CC(=O)N(c2ccccc2)C1=S | 83% (inactive) | 81%
O=C(NC(Nc1ccccn1)C(Cl)(Cl)Cl)c1ccccc1 (stereo unspecified) | 84% (inactive) | 85%
CC(=O)Nc1nc(CCC(C)C)cc2c1c(=O)oc1ccccc12 | 77% (inactive) | 80%
CCC(CO)NCCNC(CC)CO (stereo unspecified) | 86% (inactive) | 88%
CCc1cc(=O)oc2cc(OCC=C(C)C)ccc12 | 95% (inactive) | 98%
COC1CCN(C(=O)c2ccc(OC3CCN(Cc4ccccn4)CC3)cc2)CC1 | 81% (inactive) | 75%
C#C[C@]1(O)CC[C@H]2[C@@H]3CCc4cc(OC5CCCC5)ccc4[C@H]3CC[C@@]21C | 41% (inactive) | 30%
Cn1nc(-c2ccc(Cl)cc2)nc2c(=O)n(C)c(=O)nc1-2 | 84% (inactive) | 86%
CCN1C(=O)C(CC(=O)Nc2ccc(F)cc2)N(Cc2ccc3c(c2)OCO3)C1=S (stereo unspecified) | 81% (inactive) | 81%
CC(C)(C)OC(=O)N1CCCC1C(=O)NC(Cc1ccccc1)C(=O)O (stereo not drawn) (Boc-Pro-Phe-OH; configuration not given here) | 96% (inactive) | 102%
Cc1ccc(-c2nn(-c3cccc(F)c3)cc2CN2CCN(c3ccccn3)CC2)o1 | 69% (inactive) | 69%
C/C(=N\N=C1/NC(=O)C(CC(=O)Nc2ccc(Cl)cc2)S1)c1ccco1 (stereo unspecified) | 81% (inactive) | 80%
